Seven compounds from PubChem BioAssay (NCI) can be followed below.

Compounds without any hit were thinned out: in the full panel of roughly 83,000, 20% have a hit.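 Note: values are percent growth. 100 is the growth of untreated cells, values between 100 and 0 indicate rising inhibition; between -100 and 0 indicates cell death.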 Values without a mark were called inactive. Calls of active or inactive are those of the source. How the source made its calls: active means growth percent below 10; inactive means the rest.

Among the test systems are NCI-H23 lung; NCI-H226 lung; NCI-H322M lung; HOP-62 NSCLC; NCI-H460 lung; HOP-92 NSCLC; NCI-H522 lung; A549/ATCC NSCLC; 786-0 renal; COLO 205 colon; DU-145 prostate; K-562 leukemia; MALME-3M melanoma; MDA-MB-231 breast; RXF 393 renal; SF-268 CNS; SF-295 CNS; SF-539 CNS; UACC-257 melanoma; M14 melanoma.
Common to all, as to assay: NCI-60 one-dose screen, 48 h (100 = growth as untreated, 0 = no growth, -100 = all killed)
Common to all, as to settings: 10 µM unless noted

In the case of `COc1cc(C(=O)c2cnc(-c3c[nH]c4cccc(C)c34)[nH]2)cc(OC)c1OC`, the growth with NCI-H23 lung was 24%; with NCI-H226 lung, 57%; with NCI-H322M lung, 40.3%; in the assay on HOP-62 NSCLC, 36.2%; with NCI-H460 lung, 3.6% (active); in the assay with HOP-92 NSCLC it was 5.73% (active). Moreover, the growth is -4.91% (active) in the assay with NCI-H522 lung; 20.4% in the assay with A549/ATCC NSCLC; 10.4% in the assay with 786-0 renal; -29.3% (active) with COLO 205 colon; -6.2% (active) in the assay with DU-145 prostate; 8.72% (active) with K-562 leukemia. In addition, the growth was 53.8% with MALME-3M melanoma; -3.1% (active) with MDA-MB-231 breast; 75.2% with RXF 393 renal; 18.9% in the assay with SF-268 CNS; 7.59% (active) with SF-295 CNS; 0.434% (active) in the assay with SF-539 CNS. For the same compound, the results for the growth in the assay on UACC-257 melanoma and in the assay on M14 melanoma were 83.9% and -2.55% (active), respectively.
On to `NCCCNc1nc2ccccc2c2c(=O)c3cc(C(F)(F)F)ccc3sc12`, for which the growth is 49.6% in the assay with NCI-H23 lung; 86.8% with NCI-H226 lung; 56.8% in the assay with NCI-H322M lung; 52.7% in the assay on HOP-62 NSCLC; -69.7% (active) in the assay on NCI-H460 lung; 32.6% in the assay with HOP-92 NSCLC. Moreover, the growth with NCI-H522 lung is -3.15% (active); with A549/ATCC NSCLC, -16.6% (active); in the assay on 786-0 renal it was 61.1%; in the assay with COLO 205 colon it was -41.4% (active); in the assay on DU-145 prostate, -0.179% (active); in the assay on K-562 leukemia, -21.4% (active). Moreover, the growth was 87.1% in the assay with MALME-3M melanoma; -35.2% (active) in the assay with MDA-MB-231 breast; 55.7% in the assay with RXF 393 renal; 47.1% in the assay with SF-268 CNS; 71.7% with SF-295 CNS; -20% (active) with SF-539 CNS. For the same compound, the results for the growth with UACC-257 melanoma and in the assay on M14 melanoma were 96.1% and -26.9% (active), respectively.
Take `CCOC(=O)Nc1ccc(-c2nc(-c3cccc(OC)c3)c(-c3ccnc(Br)c3)[nH]2)cc1`: the growth was 31.7% in the assay on NCI-H23 lung; 46.4% in the assay on NCI-H226 lung; 45.7% with NCI-H322M lung; 30.2% in the assay on HOP-62 NSCLC; 27.2% with NCI-H460 lung; 42.2% in the assay with HOP-92 NSCLC. The growth in the assay on NCI-H522 lung was 30.2%; in the assay with A549/ATCC NSCLC it was 36.9%; in the assay with 786-0 renal it was 9.61% (active); in the assay with COLO 205 colon, 49.2%; in the assay with DU-145 prostate, 51.9%; with K-562 leukemia, 11.9%. The growth with MALME-3M melanoma is 40.5%; in the assay with MDA-MB-231 breast it was 41.2%; in the assay with RXF 393 renal it was -27% (active); in the assay on SF-268 CNS it was 51.9%; with SF-295 CNS it was -36.1% (active); with SF-539 CNS, 21.7%. Also, the growth with UACC-257 melanoma was 56.1%; with M14 melanoma it was 36%.
Consider `CCCCCCNC(=O)Oc1ccc(/C(=C(\C)c2ccc(Cl)cc2)c2ccc(OCCN(CC)CC)cc2)cc1`, for which the growth with NCI-H23 lung was 67.1%; with NCI-H226 lung, 101%; with NCI-H322M lung, 85.7%; with HOP-62 NSCLC, 77.8%; in the assay on NCI-H460 lung it was 26.4%; in the assay with HOP-92 NSCLC it was 58.3%. Moreover, the growth was 86.4% in the assay with NCI-H522 lung; 58.4% in the assay on A549/ATCC NSCLC; 41.2% in the assay with 786-0 renal; 4.94% (active) in the assay with COLO 205 colon; 73.5% with DU-145 prostate; 2.67% (active) in the assay on K-562 leukemia. The growth is 49.3% in the assay on MALME-3M melanoma; 65% in the assay with MDA-MB-231 breast; 49.7% with RXF 393 renal; 62% in the assay on SF-268 CNS; 84.9% in the assay on SF-295 CNS; 72.3% in the assay on SF-539 CNS. The growth was 6.29% (active) in the assay with UACC-257 melanoma and -4.87% (active) with M14 melanoma.
Regarding `NCCOc1ncccc1/C=C1\c2ccccc2-c2ccc(C(F)F)cc21`, the growth in the assay on NCI-H23 lung is 42.3%; with NCI-H226 lung, 61.8%; in the assay with NCI-H322M lung, 98.8%; in the assay with HOP-62 NSCLC it was 39.9%; in the assay on NCI-H460 lung, 9.8% (active); with HOP-92 NSCLC, 49.6%. For the same compound, the growth in the assay with NCI-H522 lung is 79%; with A549/ATCC NSCLC, 20.9%; in the assay with 786-0 renal, 56.4%; in the assay with COLO 205 colon, 48.9%; with DU-145 prostate, 13.1%; with K-562 leukemia, 16.5%. Moreover, the growth is 61.6% with MALME-3M melanoma; 35.3% with MDA-MB-231 breast; 61.5% in the assay on RXF 393 renal; 54.3% with SF-268 CNS; 53.7% in the assay with SF-295 CNS; 49.3% in the assay on SF-539 CNS. Moreover, the growth in the assay on UACC-257 melanoma is 102%; with M14 melanoma, 64.5%.
On to `CCc1ccc(Oc2c(-c3ccc(OCCc4cccc(C(F)(F)F)c4)cc3O)n[nH]c2C(F)(F)F)cc1`, for which the growth in the assay with NCI-H23 lung was 4.8% (active); in the assay on NCI-H226 lung, 52.9%; with NCI-H322M lung, 76.7%; in the assay with HOP-62 NSCLC it was 76.6%; in the assay on NCI-H460 lung, 2.53% (active); in the assay on HOP-92 NSCLC, -5.8% (active). The growth was -20.5% (active) in the assay on NCI-H522 lung; 55.9% with A549/ATCC NSCLC; 91.2% in the assay with 786-0 renal; 100% in the assay with COLO 205 colon; 25.6% with DU-145 prostate; 7.94% (active) in the assay on K-562 leukemia. The growth in the assay with MALME-3M melanoma was 48.8%; with MDA-MB-231 breast, 50.2%; in the assay with RXF 393 renal, 80.7%; with SF-268 CNS, 47.7%; in the assay on SF-295 CNS, 87.6%; with SF-539 CNS it was 74%. Also, the growth is 56.6% in the assay on UACC-257 melanoma and 59.1% in the assay on M14 melanoma.
`Nc1nn(C(=O)Nc2ccc(Cc3ccccc3)cc2)c2ccc(Cl)cc12`: the growth with NCI-H23 lung was 70.1%; in the assay on NCI-H226 lung, 63.5%; with NCI-H322M lung, 65.9%; with HOP-62 NSCLC, 67.8%; in the assay with NCI-H460 lung, 28.9%; in the assay on HOP-92 NSCLC, 99.8%. Also, the growth with NCI-H522 lung was 73.1%; in the assay with A549/ATCC NSCLC, 38.3%; with 786-0 renal it was 64%; in the assay with COLO 205 colon, 34.9%; with DU-145 prostate, 85.6%; with K-562 leukemia it was 3.86% (active). Moreover, the growth is 55.9% with MALME-3M melanoma; 59.7% in the assay with MDA-MB-231 breast; 93.3% in the assay on RXF 393 renal; 81.4% in the assay on SF-268 CNS; 27% in the assay on SF-295 CNS; -19.2% (active) in the assay with SF-539 CNS. For the same compound, the growth with UACC-257 melanoma was 42.1%; in the assay with M14 melanoma it was 37.2%.
